From PubChem BioAssay
HEK293 cAMP ctrl: counter-screen for TSHR agonists: cAMP increase in parental HEK293; parental HEK293 CNG cAMP sensor, membrane potential fluorescence; actives 2.5% (n = 73,000); Potency, µM (titrated, usually from 57.1 µM), for inactives: at the top dose activation, actives largely listed as activators; also: % of control where 0% means no effect; nearly all actives have a fitted effect of over 55% in size
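Parental HEK 293 cells stably expressing a modified CNG channel (no TSHR) report cAMP rise as membrane depolarization. Membrane potential dye with 100 uM RO 20-1724 was loaded for 60 min at room temperature, then compound added for 30 min; fluorescence read at 590 nm.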
Bst PK mod: modulators of Bacillus stearothermophilus pyruvate kinase. actives 1.2% (n = 51,000). purified pyruvate kinase, luminescence ATP production; ribose 5-phosphate activator present at AC10. Potency, µM; in the data active = potency below about 11 µM; inconclusive = mostly about 12 µM to 25 µM;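 the screen sought inhibitors and activators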;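 also: scaled between full activation by ribose 5 phosphate and full inhibition by luteolin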
Casp7 inh: allosteric or competitive inhibitors of human caspase-7; AID 889; P55210; Potency, µM (top dose mostly 57.5 µM), without a hit: at the top dose activity change, negative = inhibition, actives largely listed as inhibitors; recombinant caspase-7, Ac-DEVD-AFC fluorescence rate; actives 0.02% (n = 75,000); active = well fitted inhibition curve with a large enough effect in the main read-out, with a control signal flat, not every such curve was filed as active; inconclusive = small, poorly fitted or top-dose-only effect, or a change in a side signal; also: % of control where 0% means no effect
Target sequence (P55210 24-198 limits assumed): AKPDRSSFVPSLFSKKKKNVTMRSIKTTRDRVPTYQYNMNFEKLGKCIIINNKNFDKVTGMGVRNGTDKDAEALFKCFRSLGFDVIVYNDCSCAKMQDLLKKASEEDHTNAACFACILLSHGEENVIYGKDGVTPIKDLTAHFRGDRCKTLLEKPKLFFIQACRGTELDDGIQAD
Target sequence (P55210 207-303 limits assumed): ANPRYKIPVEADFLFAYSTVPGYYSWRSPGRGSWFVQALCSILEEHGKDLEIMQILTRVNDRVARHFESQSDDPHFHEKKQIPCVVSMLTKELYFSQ
Caspase-1 inhib: caspase-1 (human) inhibition, allosteric or competitive; P29466; Caspase-1 enzyme, Ac-WEHD-AFC fluorogenic rate; Potency, µM (highest dose often 57.5 µM), for the others: at the top dose activity change, negative = inhibition, most hits filed as inhibitors; actives 0.03% (n = 75,000);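 also: plate controls were vehicle for no effect and no substrate for full effect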
Target sequence (P29466 120-297 limits assumed): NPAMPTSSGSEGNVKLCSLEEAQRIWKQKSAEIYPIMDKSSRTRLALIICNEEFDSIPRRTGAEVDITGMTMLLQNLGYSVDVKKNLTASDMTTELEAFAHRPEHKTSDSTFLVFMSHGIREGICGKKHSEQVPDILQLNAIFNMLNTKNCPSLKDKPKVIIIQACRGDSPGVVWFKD
Target sequence (P29466 317-404 limits assumed): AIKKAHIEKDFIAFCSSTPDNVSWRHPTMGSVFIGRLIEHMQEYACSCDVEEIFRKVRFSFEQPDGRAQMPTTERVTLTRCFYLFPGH
TSHR agonist: activates the human thyroid stimulating hormone receptor. AID 926. P16473. actives 0.48% (n = 73,000). Potency, µM (series often up to 57.1 µM), inactives show at the top dose activation, usual class: activators. HEK293-CNG-TSHR cells (CNG channel as cAMP sensor), membrane potential dye, cAMP; active = well fitted activation curve with a large enough effect in the main read-out, with a control signal flat, not every such curve was filed as active; inconclusive = small, poorly fitted or top-dose-only effect, or a change in a side signal; inactive = no such curve, though single readings can be large or run the other way; % of control where 0% means no effect;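 also: the control signal comes from parental cells without the receptor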
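HEK 293 cells stably expressing TSHR and a cAMP-gated CNG channel; parental CNG-only cells as counterscreen. Cells preloaded 60 min with membrane potential dye plus 100 uM RO 20-1724, then compound 30 min; fluorescence read at 590 nm.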
GBA activity: alters purified human glucocerebrosidase activity. Potency, µM. AID 360. actives 1.1% (n = 48,000). purified enzyme, resorufin glucoside fluorescence (screen aimed at inhibitors), 20 min. P04062; in the data active = potency below about 15 µM; inconclusive = mostly about 16 µM to 33 µM;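 also: the screen sought inhibitors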
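Normal human glucocerebrosidase (0.2 nM final) was assayed with resorufin β-D-glucopyranoside (30 uM final) in 50mM citric acid/KH2PO4, 10mM sodium taurocholate, 0.01% tween-20, pH 5.9. Compounds were titrated; fluorescence (Ex 548, Em 600) read after 20 min at RT.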
* = called active by the depositor; i = inactive; ? = inconclusive; / = no result shown; [ ] = remark or other dose. Compounds with a hit are over-represented: about 4% of the library has one in this group of screens. Unless noted, calls follow the shape of the dose curve; as a rule, active = well fitted curve in the direction sought with a large enough effect; inconclusive = small, poorly fitted or top-dose-only effect, or another doubt; inactive = no such curve, though single readings can be large; an effect the other way counts as inactive or inconclusive. Potency is read from the fitted curve at half-maximal effect.

SMILES	HEK293 cAMP ctrl	Bst PK mod	Casp7 inh	Caspase-1 inhib	TSHR agonist	GBA activity
CC(C)OCCCNC(=O)c1c(N)n(/N=C/c2ccccn2)c2nc3ccccc3nc12	10µM*	>57	-1%	-1%	?	?
COc1ccc(-n2nc(C(=O)NCC(=O)N3CCN(c4ccccn4)CC3)c3ccccc3c2=O)cc1	5%	8.2*	-1%	-4%	5%	>77
O=C1Oc2ccccc2C(=O)/C1=C\N1C(=O)N/C(=C\c2ccccc2O)C1=O	0%[11.4 µM]	/	-7%[11.5 µM]	1%[11.5 µM]	5%[11.4 µM]	/
O=C(Nc1ccc(NC(=O)C23CC4CC(CC(C4)C2)C3)cn1)c1ccco1	0%	>57	0%	1%	1%	>77
C[C@@]12C[C@H](O)[C@@H]3[C@H](CCC4=CC(=O)CC[C@]43C)[C@H]1CC[C@@H]2c1csc(N)n1	11%[11.4 µM]	/	-3%[11.5 µM]	1%[11.5 µM]	-1%[11.4 µM]	/
O=C(Nc1cccnc1)c1cn(-c2ccccc2)nc1-c1cccs1	-2%	10*	1%	-5%	8%	>77
Nc1c(Cl)cc(Cl)cc1Cl	21%	/	-1%	-6%	-2%	/
Cc1ccc(OCc2nc(C#N)c(N3CCN(Cc4ccccc4)CC3)o2)cc1	2µM*	>57	-1%	0%	?	>77
O=S(=O)(c1ccccc1)N1CCC2(CCCN(Cc3ccccc3)C2)CC1	16µM*	/	0%	-2%	?	/
Cc1oc(-c2nc3ccccc3n2C)cc1C(=O)c1ccccc1	25µM*	3.4*	-11%	-10%	?	>77
Cc1ccccc1-c1nnc(-c2ccc(Br)cc2)o1	3.2µM*	4.4*	1%	-2%	?	>77
CC(C)N(CC(=O)O)CC(=O)O	4%[11.4 µM]	/	1%[11.5 µM]	-4%[11.5 µM]	-2%[11.4 µM]	/
CC(=O)Nc1ccccc1C=C1c2ccccc2-c2ccccc21	5%[11.4 µM]	/	0%[11.5 µM]	0%[11.5 µM]	11%[11.4 µM]	/
Nn1c(SCc2nc3ccccc3[nH]2)nnc1-c1cccnc1	5%	/	0%	1%	-5%	/
COC(=O)[C@@]1(Cc2ccc(F)cc2)[C@@H]2C(=CC(=O)[C@H]2CC(=O)C(=O)N(C)C)CN1C(=O)c1ccccc1	20%	/	-2%	?	-1%	/
COc1ccccc1Nc1nc(N)nc(CN2CCC(Cc3ccccc3)CC2)n1	3%	>57	0%	0%	-10%	0.93*
COc1ccc(OC)c2[nH]c(=O)c(CCNC(C)=O)cc12	12%	/	-3%	-2%	-2%	/
COc1ccc(CN[C@H](C)C(=O)O)cc1	2%[11.4 µM]	/	3%[11.5 µM]	-6%[11.5 µM]	1%[11.4 µM]	/
FC(F)(F)c1cc(-c2ccccc2)nc(N2CCCCC2)n1	4%	>57	-4%	-3%	8%	>77
COc1cc2ccccc2cc1C(=O)Nc1ccc(N2CCN(C)CC2)cc1	-40%	11*	-1%	-3%	?	>77
O=C(O)CCC(=O)c1ccc2c(c1)OCCO2	20µM*	/	1%	-1%	?	/
CCCCn1c(CN2CCN(c3cccc(Cl)c3)CC2)nc2c1c(=O)[nH]c(=O)n2C	?	>57	0%	0%	?	>77
N#CCc1ccccc1[N+](=O)[O-]	6%	/	1%	-1%	0%	/
Cn1c(=O)c2c(nc(C(=N)SCC(=O)O)n2C)n(C)c1=O	-4%[11.4 µM]	/	?	/	-9%[11.4 µM]	/
N[C@@H](Cc1[nH]nc2ccccc12)C(=O)O	14%[11.4 µM]	/	0%[11.5 µM]	5%[11.5 µM]	3%[11.4 µM]	/
SMILES	HEK293 cAMP ctrl	Bst PK mod	Casp7 inh	Caspase-1 inhib	TSHR agonist	GBA activity
Nc1ncnc2c1ncn2[C@H]1O[C@@H](C(=O)O)[C@@H](O)[C@H]1O	12%[11.4 µM]	/	0%[11.5 µM]	-1%[11.5 µM]	-4%[11.4 µM]	/
CCCOc1ccccc1Cn1c(=O)oc2ccc(C)cc21	13µM*	>57	6%	-1%	?	>77
CN1CCN(S(=O)(=O)c2ccc(NC(=O)c3ccc(F)cc3)cc2)CC1	7%	>57	0%	0%	-1%	14*
Cc1sc(NC(=O)c2cccs2)c(C(N)=O)c1C	1%	/	-1%	-1%	-24%	/
COc1ccc2nc(C)cc(N3CCOCC3)c2c1	15%	>57	-4%	-3%	9%	>77
NCCCc1c(-c2ccccc2)nc(N)[nH]c1=O	-3%[11.4 µM]	/	-1%[11.5 µM]	1%[11.5 µM]	2%[11.4 µM]	/
Cc1ccc(C)c(OCC(=O)Nc2nonc2NC(=O)COc2cc(C)ccc2C)c1	25µM*	>57	-2%	-1%	?	>77
COc1cccc(-n2nnc3c(=O)n(Cc4ccc(C)cc4)cnc32)c1	16µM*	>57	0%	-1%	?	>77
O=C(O)[C@@H]1CCCN[C@H]1C(=O)O	11%	/	1%	3%	4%	/
Cc1ccc2[nH]c(=O)c(CN(Cc3nnnn3Cc3ccccc3)C3CCCC3)cc2c1	-8%	>11	-15%	-17%	20%	>77
CC(C)Nc1nc(-c2ccccc2)nc(-n2ccnc2)n1	?	/	-1%	0%	?	i
Oc1ccccc1Nc1ncnc2c1oc1ccccc12	12%	>57	2%	1%	7%	>77
O=C(NCCN1CCCC1)c1ccc(-n2c(=O)c(=O)[nH]c3ccccc32)cc1	-12%	/	0%	-2%	1%	/
COC(=O)c1ccc(CSc2nc3c(c(=O)n2-c2ccc(F)cc2)SCC3)o1	26%	>57	-20%	-1%	3.2µM*	?
COc1cc(-c2nnc(SCc3ccccc3Cl)o2)cc(OC)c1OC	?	i	-5%	1%	?	>77
C1=C(c2ccccc2)CCN(c2nc3ccccc3n3cnnc23)C1	13%	/	-25%	-4%	8%	/
Cn1c(Nn2cnnc2)nc2ccccc21	3.2µM*	>57	1%	-2%	?	>77
Cc1cc(Cl)ccc1OCC(=O)Nc1ccccc1N1CCOCC1	?	>57	0%	-1%	?	>77
Cc1cccc(Cc2c(C)nc3nc(SCC(=O)NCc4ccco4)nn3c2C)c1	10µM*	>57	0%	1%	?	>77
CCc1cc(C(C)=O)c(O)cc1OCCCCCC(C)(C)c1nn[nH]n1	20µM*	/	-8%	-4%	?	/
CCNc1ncc2nc(-c3ccc(OC)cc3)c(=O)n(-c3ccc(OC)cc3)c2n1	32µM*	/	?	/	?	/
CCOC(=O)CSc1nc2ccccc2c(=O)n1CC1CCCO1 (stereo unspecified)	16µM*	>57	0%	0%	?	>77
Cc1noc(C)c1CSc1nc2ccccc2c(=O)n1-c1ccccc1	10µM*	>57	-2%	-3%	?	>77
CC(=O)NCc1nc2ccccc2n1C(C)C	-5%	/	0%	0%	-1%	/
CCC(C)NC(=O)CCC(=O)Nc1ccc2nc(N3CCOCC3)cc(C)c2c1 (stereo unspecified)	6%	>57	-5%	0%	-2%[11.4 µM]	6.1*
